ELG1 DNA repair: inhibitors of ELG1-dependent DNA repair in HEK293T cells; Potency, µM (series often up to 46.1 µM), for the others: top-dose activity change, negative = inhibition, hits mostly inhibitors; HEK293T ELG1-luciferase reporter, luminescence, 16 h; DNA damage induced by 5-fluorouridine; AID 504467; 330,000 compounds, 2.3% hits; also: potency is read from the fitted curve at half-maximal effect; % is scaled to controls: 0 for no effect and ±100 for the full control effect; nearly all actives have a fitted effect of over 55% in size
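HEK293T cells expressing luciferase-tagged ELG1 (2,000/well) received 5-Fluorouridine plus compound or DMSO for 16 hr at 37 °C. Luciferase was read by ONE-Glo luminescence after 30 min at room temperature.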
BRCA1 expr act: increases BRCA1 expression; Potency, µM (highest dose often 46.1 µM), for inactives: at the highest dose activation, usual class: activators; 380,000 compounds, 1.1% hits; MCF7-BRCA1-FFLuc reporter, luminescence, 48 h; response scale: scaled: vehicle 0%, 10 µM genistein 100%; also: potency is read from the fitted curve at half-maximal effect; nearly all actives have a fitted effect of over 80% in size
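MCF7 cells carrying a BRCA1-firefly luciferase reporter (2000 cells/well, phenol-red free MEM) were attached for 2 h at 37 °C, then given compounds for 48 h. Luminescence was read 15 min after luciferase reagent; activity normalized to genistein (10 microM) and DMSO.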
IL-2 act: IL-2 activation; IL-2 activation reporter assay, cell-based qHTS; stimulated with anti-CD3/CD4/CD28 beads; in transgenic mouse T cells; activation, % (series mostly up to about 46 µM); 360,000 compounds, 0.065% hits; in the data active = activation above about 50%; inconclusive = mostly about 30% to 49%; also: 0% is about no effect
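EGFP and DsRed fluorescence is measured by plate cytometry in unstimulated transgenic mouse T cells exposed to compound for 60 minutes, then stimulated 18 hours at 37 degrees C with anti-CD3/anti-CD4 beads plus anti-CD28.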
Nrf2 ARE act: activators of Nrf2 (ARE) signaling; 410,000 compounds, 0.31% hits; Potency, µM (top dose mostly 46.1 µM), for inactives: at the highest dose activation, actives largely listed as activators; AREc32 ARE-luciferase reporter (MCF7-derived line), luminescence, 24 h; also: potency is read from the fitted curve at half-maximal effect; % of control where 0% means no effect; nearly all actives have a fitted effect of over 65% in size
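Steps: seed AREc32_Fluc cells (1000/well, 5% FBS OPTI-MEM); incubate overnight at 37 deg C; add 23 nL compound; incubate 24 hr; add Steady-Glo; hold 30 min RT; read luminescence.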
* marks the source's active call; other numbers are inactive results; [ ] = remark or other dose. Shown are actives, neighbours in structure and some others; about 3.1% of the full set was active somewhere. Unless noted, calls follow the shape of the dose curve; as a rule, active = well fitted curve in the direction sought with a large enough effect; inconclusive = small, poorly fitted or top-dose-only effect, or another doubt; inactive = no such curve, though single readings can be large; an effect the other way counts as inactive or inconclusive.

For CCOc1ccc(NC(=O)CN2CCN(Cc3ccccc3)S2(=O)=O)cc1 the results were Nrf2 ARE act 20%.
For CCCn1c(SCC(=O)N2CCN(c3ccc(OC)cc3)CC2)nc2c1c(=O)n(C)c(=O)n2C the results were ELG1 DNA repair 21µM*, BRCA1 expr act -20%, IL-2 act -3 and Nrf2 ARE act 0%.
Screening CCOC(=O)c1ccc(NC(=O)c2nc[nH]c2C(=O)NCCCCCNC(=O)OC(C)(C)C)cc1 returned ELG1 DNA repair 16µM*, BRCA1 expr act -20%, IL-2 act -1 and Nrf2 ARE act 0%.
`CCc1nc2ccc(C(=O)NCc3ccc(N(C)C)cc3)cc2nc1CC` gave Nrf2 ARE act 8%.
For Cc1cccnc1NC(=S)NC(=O)c1cccs1 the results were ELG1 DNA repair inconclusive, BRCA1 expr act 59%, IL-2 act 0 and Nrf2 ARE act 10µM*.
For COc1ccc(S(=O)(=O)N2CCOC2CNC(=O)C(=O)NCCc2c[nH]c3ccccc23)cc1 (centres undefined) the results were ELG1 DNA repair inconclusive, BRCA1 expr act -28%, IL-2 act -4 and Nrf2 ARE act 0%.
`COc1ccc(-c2cc(C(=O)Nc3cccc(S(=O)(=O)NCc4ccco4)c3)c3ccccc3n2)cc1OC` gave ELG1 DNA repair 5.2µM*, BRCA1 expr act -38%, IL-2 act -1 and Nrf2 ARE act 3%.
Screening CC(NC(=O)c1cccc(NC(=O)c2nsc3ccccc23)c1)c1ccccc1 (centres undefined) returned Nrf2 ARE act 4%.
Screening O=C(NC(=S)Nc1ccccc1)c1cccs1 returned ELG1 DNA repair inconclusive, BRCA1 expr act 5.6µM*, IL-2 act 0 and Nrf2 ARE act inconclusive.
For O=C(c1ccc2c(=O)n(CC3CCCO3)c(=S)[nH]c2c1)N1CCN(C(=O)c2ccco2)CC1 (centres undefined) the results were BRCA1 expr act 5%.
`Cc1oc(-c2ccc(C(=O)Nc3cccc(C(F)(F)F)c3)cc2)nc1CSc1ccccc1` gave Nrf2 ARE act -1%.
`O=C(N/N=C/c1cccnc1)c1ccccc1OCc1ccc(Cl)cc1` gave ELG1 DNA repair 23µM*.
`C(#Cc1ccccc1)Cn1nnc2ccccc21` gave ELG1 DNA repair inconclusive, BRCA1 expr act 13µM*, IL-2 act 0 and Nrf2 ARE act 4%.
Cc1cc(NC(=O)c2ccc(N3CCCC3)c([N+](=O)[O-])c2)no1 was read as ELG1 DNA repair inconclusive, BRCA1 expr act inconclusive, IL-2 act -2 and Nrf2 ARE act 1%.
O=C(N/N=C/C=C/c1ccccc1)c1cccs1 was read as ELG1 DNA repair inconclusive, BRCA1 expr act 51%, IL-2 act 1 and Nrf2 ARE act 4%.
Screening CCOC(=O)/C(=C/c1c(C)n(C)c2ccc([N+](=O)[O-])cc12)C(C)=O returned ELG1 DNA repair 13µM*, BRCA1 expr act -73%, IL-2 act -3 and Nrf2 ARE act inconclusive.
For Cc1c(C(=O)N2CCOCC2)sc2ncnc(N3CCc4ccccc4C3)c12 the results were ELG1 DNA repair 12%, BRCA1 expr act -29%, IL-2 act -1 and Nrf2 ARE act 3%.
`CCOC(=O)CC(=O)CSc1ncnc2c1cnn2-c1ccccc1` gave ELG1 DNA repair inconclusive, BRCA1 expr act 6.3µM*, IL-2 act 0 and Nrf2 ARE act 6%.
`CCOc1c(/C=C(\C#N)C(N)=O)c2ccccc2n1CC` gave ELG1 DNA repair 13µM*, BRCA1 expr act -57%, IL-2 act 0 and Nrf2 ARE act 0%[9.22 µM].
NC(N)=Nc1ccc(/C=C2\C=Cc3ccccc32)cc1 was read as BRCA1 expr act -43%.
O=C(Nc1ccc(Cc2ccncc2)cc1)c1ccc(S(=O)(=O)N2CCOCC2)cc1 was read as ELG1 DNA repair 13µM*, BRCA1 expr act -18%, IL-2 act -2 and Nrf2 ARE act 0%.
COc1ccc(C2CC(=O)c3c([nH]c(C(=O)OC4CCCCCC4)c3C)C2)cc1OC (centres undefined) was read as Nrf2 ARE act 0%.
`Cc1ccc2c(c1)cc1c(=O)n(CC(=O)NC3CCCCC3)nc(C)n12` gave Nrf2 ARE act -1%.
For COc1ccccc1C(=O)NCC(=O)N1CCN(c2ncccn2)CC1 the results were ELG1 DNA repair 28%, BRCA1 expr act 5%, IL-2 act 0 and Nrf2 ARE act 0%.
COc1ccc(OC)c(CN2C(=O)CN(S(C)(=O)=O)CC2(C)C(=O)Nc2c(C)cccc2C)c1 (centres undefined) was read as IL-2 act 0.
`Cc1c(Br)cccc1NC(=O)C1(C)CCN1CCc1ccccc1` (centres undefined) gave BRCA1 expr act 0%, IL-2 act -1 and Nrf2 ARE act 5%.
`NC(=O)[C@@H]1CC2(CC(c3cccc(NC(=O)CC(c4ccccc4)c4ccccc4)c3)=NO2)CN1C(=O)COc1ccc(Cl)cc1` (some centres undefined) gave ELG1 DNA repair 13µM*, BRCA1 expr act -60%, IL-2 act 0 and Nrf2 ARE act 6%.
`COC(=O)c1ccccc1NC(=O)c1nc(-c2ccc(Cl)cc2)n2c1CCCCC2` gave Nrf2 ARE act 0%.
For O=C1C(=Cc2ccco2)CCC1=Cc1ccco1 the results were BRCA1 expr act -14%, IL-2 act 0 and Nrf2 ARE act 18%.
For Cc1cccc(OCC(=O)Nc2ccc3c(c2)nc(CCN2CCCCC2)n3C)c1 the results were ELG1 DNA repair -3%, BRCA1 expr act -7%, IL-2 act 0 and Nrf2 ARE act 3%.
`Cn1ccnc1SCC(=O)c1cc2ccccc2o1` gave ELG1 DNA repair inconclusive, BRCA1 expr act 45%, IL-2 act 0 and Nrf2 ARE act 5%.
CC(NC(=O)Cn1ncc(Cl)c(Cl)c1=O)C12CC3CC(CC(C3)C1)C2 (centres undefined) was read as ELG1 DNA repair 18µM*, BRCA1 expr act -76%, IL-2 act -2 and Nrf2 ARE act inconclusive.
COc1ccc(-n2nc(C(=O)NCC(=O)NCc3ccc(F)cc3)c3ccccc3c2=O)cc1 was read as ELG1 DNA repair 16µM*, BRCA1 expr act -39%, IL-2 act -1 and Nrf2 ARE act 0%.
For O=C(c1ccc(Oc2ccccc2)cc1)C1CCCN(C(=O)c2cnccn2)C1 (centres undefined) the results were ELG1 DNA repair 21µM*, BRCA1 expr act -25%, IL-2 act -5 and Nrf2 ARE act 0%.
For O=C(N/N=C/c1cccnc1)c1cc(-c2ccc(Br)cc2)nc2ccccc12 the results were ELG1 DNA repair 13µM*, BRCA1 expr act 1%, IL-2 act -4 and Nrf2 ARE act 1%.

Bioassay records (PubChem BioAssay)
